Reference: the supplement of paper PMC11732987, “Enantioselective OTUD7B fragment discovery through chemoproteomics screening and high-throughput optimisation” (Communications Chemistry, 2025)

Biological target: T1, USP38 (UniProt Q8NB14)
T1 sequence (whole entry): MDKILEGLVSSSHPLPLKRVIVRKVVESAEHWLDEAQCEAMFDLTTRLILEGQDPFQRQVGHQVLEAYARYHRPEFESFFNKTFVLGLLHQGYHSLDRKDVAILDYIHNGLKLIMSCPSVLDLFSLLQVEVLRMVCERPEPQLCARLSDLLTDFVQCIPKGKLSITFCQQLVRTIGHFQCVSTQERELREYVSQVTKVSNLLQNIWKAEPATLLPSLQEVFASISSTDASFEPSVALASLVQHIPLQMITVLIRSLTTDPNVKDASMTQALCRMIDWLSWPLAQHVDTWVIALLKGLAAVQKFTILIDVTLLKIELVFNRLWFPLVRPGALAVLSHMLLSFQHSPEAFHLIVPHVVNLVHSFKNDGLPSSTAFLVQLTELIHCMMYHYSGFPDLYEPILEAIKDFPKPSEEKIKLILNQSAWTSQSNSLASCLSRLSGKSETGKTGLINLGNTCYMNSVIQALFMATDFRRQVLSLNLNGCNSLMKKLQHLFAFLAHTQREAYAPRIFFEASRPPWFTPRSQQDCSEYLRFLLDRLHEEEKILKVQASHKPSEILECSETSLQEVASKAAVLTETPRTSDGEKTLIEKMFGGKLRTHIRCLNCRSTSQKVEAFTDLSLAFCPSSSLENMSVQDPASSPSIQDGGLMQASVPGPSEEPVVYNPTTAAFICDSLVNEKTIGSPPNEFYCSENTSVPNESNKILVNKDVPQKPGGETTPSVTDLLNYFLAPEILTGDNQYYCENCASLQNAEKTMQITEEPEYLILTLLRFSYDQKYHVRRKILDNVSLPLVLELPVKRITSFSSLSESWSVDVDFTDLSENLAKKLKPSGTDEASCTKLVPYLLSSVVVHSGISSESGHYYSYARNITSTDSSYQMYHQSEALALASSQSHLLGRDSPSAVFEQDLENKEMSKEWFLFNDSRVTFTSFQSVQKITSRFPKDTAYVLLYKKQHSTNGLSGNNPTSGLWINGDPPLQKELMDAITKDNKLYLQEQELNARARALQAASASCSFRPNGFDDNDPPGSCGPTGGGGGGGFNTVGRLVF
Assay: log2 ratio of Biotin-Ahx-Ub-VS probe labelling (fragment/DMSO); higher = less target engagement (more negative = stronger competition), active = hit call of the paper (q ≤ 0.05, log2 ratio ≤ -1)
Conditions: compound concentration: 200 uM; treatment time: 3 h
Experimental: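 Competitive ABPP in HEK293T cell lysate. Lysates were treated with each chloroacetamide fragment at 200 µM for 3 h, then with Biotin-Ahx-Ub-VS (0.5 µM, 1 h), NeutrAvidin-enriched and analysed by diaPASEF LC-MS/MS. Protein LFQ was median-normalised; average log2 ratio is fragment/DMSO from an unpaired t-test (n=3 treated, n=44 DMSO). Hits: q ≤ 0.05, log2 ratio ≤ -1, unique peptides ≥ 2.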

Structure (SMILES) | log2 ratio of Biotin-Ahx-Ub-VS probe labelling
O=C(CCl)NCC1CCC1 | 0.000742 (inactive)
Cc1cccc(NC(=O)CCl)c1 | -0.146 (inactive)
CC(C)CN(C(=O)CCl)C1CC1 | 0.00725 (inactive)
O=C(CCl)NCc1ccco1 | -0.144 (inactive)
O=C(CCl)N1CCCCCCC1 | -0.0744 (inactive)
CC1CN(C(=O)CCl)CC(C)O1 (centres undefined) | -0.205 (inactive)
CC1CCCCC1NC(=O)CCl (centres undefined) | -0.0227 (inactive)
O=C(CCl)N1CCCC1=O | -0.1 (inactive)
Cc1ncsc1CNC(=O)CCl.Cl | 0.147 (inactive)
O=C(CCl)NC(C1CC1)C1CC1 | -0.124 (inactive)
Cc1nc(NC(=O)CCl)sc1C | -0.00435 (inactive)
CC(NC(=O)CCl)c1cccs1 (centres undefined) | -0.0174 (inactive)
Cc1nnc(NC(=O)CCl)s1 | -0.33 (inactive)
CN(C(=O)CCl)C1CCCCC1 | 0.0172 (inactive)
Cc1cc(NC(=O)CCl)no1 | -0.139 (inactive)
N#CC1(NC(=O)CCl)CCCC1 | -0.0299 (inactive)
CC1CCCCN1C(=O)CCl (centres undefined) | -0.196 (inactive)
O=C(CCl)NCC1CCCO1 (centres undefined) | -0.00745 (inactive)
O=C(CCl)Nc1cccc(Cl)c1 | -0.568 (inactive)
